This assay can be described thus: probe aEGFR binding to arrayed compounds – biochemical, biotinylated probe, 635/667 nm fluorescence, primary screen (AID 1097).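 Also: probe is a biotinylated anti-EGFR antibody binding compounds printed on slides; score combines fluorescence near 667 nm and signal to noise of each spot.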 The note with it: small-molecule microarray, higher = more signal.
Molecule `CC(C)CN1CCc2nc(-c3ccccc3)c3c(c2C1)CO[C@@H](C)C3` gave a composite z-score of 0.0914.
With `COCC#Cc1ccc([C@@H]2N[C@H](C(=O)O)CC[C@H]2C)cc1` the figure was -0.0953.
The molecule `C[C@@H](c1ccccc1)N1C(=O)[C@H]2[C@H]3[C@H](O)[C@H](O)CC(=NOC[C@@H](O)COCc4ccco4)[C@H]3CC[C@H]2C1=O` displayed a composite z-score of -0.164.
With `CCOC(=O)[C@H](CC(C)C)NC(=O)CCC1CC(OC(=O)NCc2ccc3c(c2)OCO3)CC2(CCCC(COC(=O)NCCc3ccc(Cl)cc3)O2)O1` (stereo partly specified) the figure was 0.065; with `C#CCCCON=C1C[C@@H](O)[C@@H](O)[C@@H]2[C@@H]3C(=O)N(C4CCCCC4)C(=O)[C@@H]3CC[C@@H]12`, -0.0409.
`CC(C)=CCCC(C)=CCON=C1C[C@@H](O)[C@@H](O)[C@@H]2[C@@H]3C(=O)N(c4cccc(Oc5ccccc5)c4)C(=O)[C@@H]3CC[C@H]12` came in with a composite z-score of 0.0209.
To `COc1ccc(O[C@H]2C=C[C@@H](C#Cc3ccccc3)O[C@@H]2CO)cc1` belongs -0.125.
To `CCCNC(=O)OC[C@H]1O[C@H](CCON=C[C@@H](NS(=O)(=O)c2ccc(C)cc2)[C@H](C)C=CCC(=O)OC)C=C[C@@H]1Oc1ccc(OC)cc1` belongs -0.0443; to `COC(=O)[C@H](C)NC(=O)CCC1CC(OC(=O)NCc2cccc3ccccc23)CC2(CCCC(COC(=O)NCCCN3CCCC3=O)O2)O1` (stereo partly specified), 0.074; to `COC(=O)[C@H](C)NC(=O)CCC1CC(OC(=O)NCCc2ccc(F)cc2)CC2(CCCC(COC(=O)NCC3CCCCC3)O2)O1` (stereo partly specified), 0.0207.
To `COC(=O)[C@H](C)NC(=O)CCC1CC(OC(=O)NCc2ccc3c(c2)OCO3)CC2(CCCC(COC(=O)NCCc3ccc(Cl)cc3)O2)O1` (stereo partly specified) belongs -0.0675; to `COc1ccc(COC(=O)NN=C2C[C@@H](O)[C@@H](O)[C@@H]3[C@@H]4C(=O)N([C@@H](C)c5ccccc5)C(=O)[C@@H]4CC[C@@H]23)cc1`, -0.103.
Regarding `COc1ccc(O[C@H]2C=C[C@@H](c3ccccc3)O[C@@H]2COC(=O)CCC(C)=NOC[C@@H](O)COCc2ccco2)cc1`, the composite z-score was -0.48.
With `CCN1C(=O)[C@H]2[C@H]3[C@H](O)[C@H](O)CC(=NOCC(C)C)[C@H]3CC[C@H]2C1=O` the figure was 0.0167; with `CC(=O)OC[C@H]1O[C@H](C#CCC2CCCCC2)C=C[C@@H]1OC(C)=O`, 0.0698.
With `CCN1C(=O)[C@H]2[C@H]3[C@H](O)[C@H](O)CC(=NOC[C@@H](O)[C@H]4O[C@@H]5OC(C)(C)O[C@@H]5[C@H]4O)[C@@H]3CC[C@H]2C1=O` the figure was -0.0685; with `C[C@@H]1CC[C@@H](C(=O)O)N[C@H]1c1cccc(N2CCOCC2)c1`, -0.106; with `CCOC(=O)NN=C1C[C@@H](O)[C@@H](O)[C@@H]2[C@@H]3C(=O)N(c4ccc(F)cc4F)C(=O)[C@@H]3CC[C@H]12`, 0.021.
With `CCC1=NOC(CCC2CC(OC(=O)NCc3cccc4c3OCO4)CC3(CCCC(COC(=O)NCCc4ccc(Cl)cc4)O3)O2)C1` (stereo unspecified), the composite z-score is -0.125.
Take `CCOC(=O)CCN1C(=O)[C@H]2[C@H]3[C@H](O)[C@H](O)CC(=NO[C@@H]4O[C@H](CO)[C@@H](O)[C@H](O)[C@H]4O)[C@@H]3CC[C@H]2C1=O`: the composite z-score came to 0.176.
With `CCOC(=O)[C@H](CC(C)C)NC(=O)CCC1CC(OC(=O)NCc2ccc3c(c2)OCO3)CC2(CCCC(COC(=O)NCc3ccccc3)O2)O1` (stereo partly specified) the figure was -0.0978; with `CC(C)C(=O)N[C@H]1CCCN1C(=O)C=Cc1ccccc1`, 0.125; with `COC(=O)[C@H](C)NC(=O)CCC1CC(OC(=O)NCc2cccc3ccccc23)CC2(CCCC(COC(=O)NCc3ccccc3)O2)O1` (stereo partly specified), 0.12.
As for `CCOC(=O)[C@H](CC(C)C)NC(=O)CCC1CC(OC(=O)NCCc2ccc(F)cc2)CC2(CCCC(COC(=O)NCc3cccc4ccccc34)O2)O1` (stereo partly specified), the composite z-score was -0.0995.
With `COC(=O)CC=C[C@@H](C)[C@@H](C=NOC(C)CN1CCCCc2nc(C)c(C)cc21)OC` (stereo partly specified) the figure was 0.0282.
To `CCN1C(=O)[C@H]2[C@H]3[C@H](O)[C@H](O)CC(=NOC[C@@H](O)COCc4ccco4)[C@H]3CC[C@H]2C1=O` belongs -0.099; to `COCCNC(=O)OCC1CCCC2(CC(OC(=O)NCc3cccc4ccccc34)CC(CCC(=O)N[C@@H](C)C(=O)OC)O2)O1` (stereo partly specified), -0.0978.
To `CC(=O)OC[C@H]1O[C@@H](ON=C(C)CCN2CCCCc3nc(C)c(C)cc32)[C@H](OC(C)=O)[C@@H](OC(C)=O)[C@@H]1OC(C)=O` belongs 0.145; to `O=C1C=C[C@@H](O)[C@@H]2[C@@H]3C(=O)N(c4cccc(Oc5ccccc5)c4)C(=O)[C@@H]3CC[C@@H]12`, 0.0443; to `CCOC(=O)[C@H](CC(C)C)NC(=O)CCC1CC(OC(=O)NCCc2ccc(F)cc2)CC2(CCCC(COC(=O)NCCOC)O2)O1` (stereo partly specified), -0.0975.
The molecule `CCN1C(=O)[C@H]2[C@H]3[C@H](O)[C@H](O)CC(=NOC(C)CN4CCCc5nc(C)c(C)cc54)[C@@H]3CC[C@H]2C1=O` (stereo partly specified) had a composite z-score of 0.012.
To `CC(C)=CCCC(C)=CCON=C1[C@H]2CCn3c(=O)n(-c4ccccc4)c(=O)n3[C@H]2[C@H](O)[C@@H]2O[C@H]12` belongs -0.0211; to `O=C1C=C[C@@H](O)[C@@H]2[C@@H]3C(=O)N(Cc4ccccc4)C(=O)[C@@H]3CC[C@@H]12`, -0.104.
To `CCCCOC(OCCCC)C(O)CSc1ccc2ccccc2c1` (stereo unspecified) belongs -0.15; to `CC[C@@H](c1ccccc1)n1c(=O)n2n(c1=O)[C@H]1[C@H](O)[C@@H]3O[C@@H]3C(=NOCc3ccccc3)[C@H]1CC2`, -0.0824.
To `CC(CCN1CCCc2nc(C)c(C)cc21)=NOC[C@@H](C)[C@H](OCc1ccccc1)C(C)C` belongs -0.183.

For the origin of these results see PubChem BioAssay.
